Data on 39 compounds can be found in the supplement of paper PMC12350171.

Counter-ions that a name gives are not always drawn.

The test has as its system Haemophilus parainfluenzae. The experiment in a line: growth AUC normalised to DMSO control (fraction of control); higher = less growth inhibition, active = hit call of the paper. As to conditions: 20 µM;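 active = AUC significantly below DMSO controls by Student t-fit with adjusted P under 0.01; inactive = not significantly reduced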. In outline: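 Hemin and NAD were added to the medium for Haemophilus parainfluenzae. All pathogens, after two anaerobic passages, were inoculated at a starting OD578 of 0.01 into pre-reduced mGAM plates with 20 μM compound and 1% DMSO under breathable seals, and OD578 was read hourly for 24 h in three biological replicates. AUC of each growth curve was obtained with the trapezoidal rule up to the exponential-to-stationary transition and normalised to DMSO controls from the same plate.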
With `C[C@@H](O)[C@H]1C(=O)N2C(C(=O)O)=C(S[C@@H]3CN[C@H](C(=O)N(C)C)C3)[C@H](C)[C@H]12` [Meropenem], the “growth AUC normalised to DMSO control” value is 0.283 (active).

`OC(CCN1CCCCC1)(c1ccccc1)C1CC2C=CC1C2` (centres undefined) [Biperiden hydrochloride]: the “growth AUC normalised to DMSO control” value was 0.95 (inactive).

As to `C[N+]1(CCCCC[N+]2(C)CCCC2)CCCC1` [Pentolinium bitartrate], the “growth AUC normalised to DMSO control” value was 0.96 (inactive).

In the case of `CCOC(=O)[C@H](CCc1ccccc1)N[C@@H](C)C(=O)N1CCC[C@H]1C(=O)O` [Enalapril maleate], the “growth AUC normalised to DMSO control” value was 1.03 (inactive).

For `CC1(C)O[C@@H]2C[C@H]3[C@@H]4C[C@H](F)C5=CC(=O)C=C[C@]5(C)[C@H]4[C@@H](O)C[C@]3(C)[C@]2(C(=O)CO)O1` [Flunisolide], the “growth AUC normalised to DMSO control” value is 0.945 (inactive).

Take `C[N+](C)(C)CCCCCC[N+](C)(C)C` [Hexamethonium dibromide dihydrate]: the “growth AUC normalised to DMSO control” value is 0.852 (inactive).

As for `CCN[C@H]1CN(CCCOC)S(=O)(=O)c2sc(S(N)(=O)=O)cc21` [Brinzolamide], the “growth AUC normalised to DMSO control” value was 0.946 (inactive).

In the case of `CS(=O)(=O)c1ccc(C2=C(c3ccccc3)C(=O)OC2)cc1` [Rofecoxib], the “growth AUC normalised to DMSO control” value was 0.964 (inactive).

As to `N=C(N)N1CCc2ccccc2C1` [Debrisoquin sulfate], the “growth AUC normalised to DMSO control” value was 0.978 (inactive).

Consider `CCc1cc(Cl)c(OC)c(C(=O)NC[C@@H]2CCCN2CC)c1O` [(S,-) Eticlopride hydrochloride], for which the “growth AUC normalised to DMSO control” value is 0.958 (inactive).

Regarding `NC12CC3CC(CC(C3)C1)C2` [Adamantamine fumarate], the “growth AUC normalised to DMSO control” value was 1.05 (inactive).

Turning to `CCN(CC)CCNC(=O)c1cc(Cl)c(N)cc1OC` [Metoclopramide monohydrochloride], the “growth AUC normalised to DMSO control” value was 0.991 (inactive).

Take `CC(C)COCC(CN(Cc1ccccc1)c1ccccc1)N1CCCC1` (centres undefined) [Bepridil hydrochloride]: the “growth AUC normalised to DMSO control” value is 0.771 (inactive).

For the compound `COc1ccccc1N1CCN(CC(O)COc2cccc3ccccc23)CC1` (centres undefined) [Naftopidil dihydrochloride], the “growth AUC normalised to DMSO control” value was 0.971 (inactive).

Take `CC(Oc1c(Cl)cccc1Cl)C1=NCCN1` (centres undefined) [Lofexidine]: the “growth AUC normalised to DMSO control” value was 0.993 (inactive).

With `COCCc1ccc(OCC(O)CNC(C)C)cc1` (stereo not drawn) [Metoprolol-(+)-tartrate salt], the “growth AUC normalised to DMSO control” value was 0.952 (inactive).

As for `CC(CN(C)C)CN1c2ccccc2CCc2ccccc21` (centres undefined) [Trimipramine maleate salt], the “growth AUC normalised to DMSO control” value was 1.07 (inactive).

Regarding `COc1cc(C(=O)NCc2ccc(OCCN(C)C)cc2)cc(OC)c1OC` [Trimethobenzamide hydrochloride], the “growth AUC normalised to DMSO control” value is 1.05 (inactive).

In the case of `CC1(C)NC(=O)N(c2ccc([N+](=O)[O-])c(C(F)(F)F)c2)C1=O` [Nilutamide], the “growth AUC normalised to DMSO control” value is 0.977 (inactive).

As to `COc1cc(NS(=O)(=O)c2ccc(N)cc2)nc(OC)n1` [Sulfadimethoxine], the “growth AUC normalised to DMSO control” value was 0.98 (inactive).

On to `CC(C)(C)NC[C@H](O)c1ccc(O)c(CO)c1` [Levalbuterol hydrochloride], for which the “growth AUC normalised to DMSO control” value is 0.993 (inactive).

Regarding `Cc1c(Cl)cccc1Nc1ncccc1C(=O)O` [Clonixin lysinate], the “growth AUC normalised to DMSO control” value is 1.06 (inactive).

In the case of `CC(=O)N(O)CCCCCNC(=O)CCC(=O)N(O)CCCCCNC(=O)CCC(=O)N(O)CCCCCN` [Deferoxamine mesylate], the “growth AUC normalised to DMSO control” value was 1.07 (inactive).

In the case of `Cn1c(=O)c2c(ncn2CCO)n(C)c1=O` [Etofylline], the “growth AUC normalised to DMSO control” value is 1.02 (inactive).

On to `O=C1CCC(N2C(=O)c3ccccc3C2=O)C(=O)N1` (centres undefined) [Thalidomide], for which the “growth AUC normalised to DMSO control” value was 0.97 (inactive).

As to `COc1cc(NC(C)CCCN)c2ncccc2c1` (centres undefined) [Primaquine diphosphate], the “growth AUC normalised to DMSO control” value is 1.08 (inactive).

For the compound `COc1ccccc1OCC(O)COC(N)=O` (centres undefined) [Methocarbamol], the “growth AUC normalised to DMSO control” value was 0.977 (inactive).

Turning to `CC(C)NC(=N)NC(=N)Nc1ccc(Cl)cc1` [Proguanil hydrochloride], the “growth AUC normalised to DMSO control” value is 0.973 (inactive).

Turning to `O=C1NCN(c2ccccc2)C12CCN(CCCC(c1ccc(F)cc1)c1ccc(F)cc1)CC2` [Fluspirilene], the “growth AUC normalised to DMSO control” value was 1.05 (inactive).

As for `O=C1CN(/N=C/c2ccc([N+](=O)[O-])o2)C(=O)N1` [Nitrofurantoin], the “growth AUC normalised to DMSO control” value was 0.369 (active).

In the case of `CCN(CC)CCOc1ccc(C(=C(Cl)c2ccccc2)c2ccccc2)cc1` [(Z,E) Clomiphene citrate], the “growth AUC normalised to DMSO control” value is 1.02 (inactive).

`CCOC(=O)/C=C(C)/C=C/C=C(C)/C=C/c1c(C)cc(OC)c(C)c1C` [Etretinate]: the “growth AUC normalised to DMSO control” value is 1.03 (inactive).

For the compound `Cn1c(=O)c2c(ncn2C)n(C)c1=O` [Caffeine], the “growth AUC normalised to DMSO control” value was 1.04 (inactive).

As to `CCn1cc(C(=O)O)c(=O)c2cc(F)c(N3CCNCC3)nc21` [Enoxacin], the “growth AUC normalised to DMSO control” value was 0.0701 (active).

In the case of `CCCN(CCC)C(=O)C(CCC(=O)O)NC(=O)c1ccccc1` (centres undefined) [Proglumide], the “growth AUC normalised to DMSO control” value was 1.03 (inactive).

As for `NC[C@H]1O[C@H](O[C@H]2[C@H](O)[C@@H](O[C@H]3O[C@H](CO)[C@@H](O)[C@H](N)[C@H]3O)[C@H](N)C[C@@H]2N)[C@H](N)C[C@@H]1O` [Tobramycin], the “growth AUC normalised to DMSO control” value was 0.0457 (active).

`CCN(CC)CC(=O)Nc1c(C)cccc1C` [Lidocaine hydrochloride]: the “growth AUC normalised to DMSO control” value is 1.02 (inactive).

Turning to `CCOC(=O)C1=C(C)NC(C)=C(C(=O)OC)C1c1cccc([N+](=O)[O-])c1` (centres undefined) [Nitrendipine], the “growth AUC normalised to DMSO control” value is 1.03 (inactive).

For `NS(=O)(=O)c1cc2c(cc1C(F)(F)F)NCNS2(=O)=O` [Hydroflumethiazide], the “growth AUC normalised to DMSO control” value was 0.991 (inactive).
